Experimental data taken from PubChem BioAssay AID1521 (The Scripps Research Institute Molecular Screening Center, 2009).
The other results are listed elsewhere or left out. Unmarked numbers belong to inactive results. Calls of active or inactive are those of the source.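 Rule for the calls: active = mean inhibition above the hit cutoff derived in the earlier primary screen (cut at about 25% in these data); inactive = the rest.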

Experiment: viability loss in Ba/F3 EpoR-JAK2V617F cells, confirmation, JAK2V617F inhibitor project, cell-based, luminescence, triplicate (AID 1521);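 note: 0% = DMSO-treated cells and 100% = JAK inhibitor I control wells; higher means lower luminescence from reduced cell ATP and viability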
Conditions: CellTiter-Glo luminescence, at 5.6 µM, stronger effect = higher value

Compound	inhibition
O=C(CCl)Nc1ccc(Sc2ccc(NC(=O)CCl)cc2)cc1	99.7% (active)
O=C(CCl)N(Cc1cccc([N+](=O)[O-])c1)c1cccc(Cl)c1	99.7% (active)
c1ccc2c(c1)CSc1sccc1C2=C1CCNCC1	57.9% (active)
CCCc1nc2ccccc2c(=O)n1/N=C/c1ccc(O)c(O)c1	67.2% (active)
CN(Cc1ccc2nsnc2c1)Cc1nc(Cc2cccc(F)c2)no1	7.27%
CCCn1c(NC(=O)C23CC4CC(CC(O)(C4)C2)C3)nc2ccccc21	-6.61%
